Unmarked numbers belong to inactive results.
The targets below were run with ClCC(=O)N1CCC(CC#N)C1 (assay: log2 ratio of Biotin-Ahx-Ub-VS probe labelling (compound/DMSO); higher = less target engagement, active = hit call of the paper (q ≤ 0.05, log2 ratio ≤ -1)). Settings: compound concentration: 50uM; treatment time: 3 h.
Description: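 Round 2 competitive ABPP in HEK293T lysate. Purified HTC-D2B compounds were tested at 50 and 200 µM for 3 h, followed by Biotin-Ahx-Ub-VS enrichment and diaPASEF LC-MS/MS. Values are the average log2 ratio (compound/DMSO) from an unpaired t-test (n=3 treated, n=26 DMSO).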

Sequence of UniProt Q93009 (Q93009 whole entry, looked up): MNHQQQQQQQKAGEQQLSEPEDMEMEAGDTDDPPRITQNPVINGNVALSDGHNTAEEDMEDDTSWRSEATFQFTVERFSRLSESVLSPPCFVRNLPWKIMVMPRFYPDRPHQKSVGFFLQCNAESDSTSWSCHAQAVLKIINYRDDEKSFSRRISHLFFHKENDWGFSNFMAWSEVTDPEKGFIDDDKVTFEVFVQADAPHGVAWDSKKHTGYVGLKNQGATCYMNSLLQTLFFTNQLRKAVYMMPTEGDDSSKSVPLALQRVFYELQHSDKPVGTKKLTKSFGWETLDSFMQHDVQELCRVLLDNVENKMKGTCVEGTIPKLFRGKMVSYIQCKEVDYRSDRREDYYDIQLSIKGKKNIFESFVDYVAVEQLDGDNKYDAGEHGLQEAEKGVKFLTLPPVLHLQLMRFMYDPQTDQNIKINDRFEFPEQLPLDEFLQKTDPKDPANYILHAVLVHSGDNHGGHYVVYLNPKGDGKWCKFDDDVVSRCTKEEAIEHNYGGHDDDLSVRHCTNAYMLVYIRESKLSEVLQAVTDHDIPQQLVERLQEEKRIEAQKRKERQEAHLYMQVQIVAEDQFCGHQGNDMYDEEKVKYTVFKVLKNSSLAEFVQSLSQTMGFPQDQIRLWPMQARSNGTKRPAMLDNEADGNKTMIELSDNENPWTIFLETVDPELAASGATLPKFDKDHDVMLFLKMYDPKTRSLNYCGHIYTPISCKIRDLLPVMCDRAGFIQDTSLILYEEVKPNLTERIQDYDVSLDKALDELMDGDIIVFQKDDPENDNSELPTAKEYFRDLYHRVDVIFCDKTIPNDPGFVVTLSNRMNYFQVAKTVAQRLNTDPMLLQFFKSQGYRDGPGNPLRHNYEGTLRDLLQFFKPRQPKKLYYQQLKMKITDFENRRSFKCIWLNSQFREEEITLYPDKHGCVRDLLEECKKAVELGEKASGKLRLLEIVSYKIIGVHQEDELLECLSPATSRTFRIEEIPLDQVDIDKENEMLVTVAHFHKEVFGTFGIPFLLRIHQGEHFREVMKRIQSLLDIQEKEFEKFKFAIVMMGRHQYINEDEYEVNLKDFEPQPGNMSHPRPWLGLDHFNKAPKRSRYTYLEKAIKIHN
Sequence of UniProt O15372 (O15372 whole entry): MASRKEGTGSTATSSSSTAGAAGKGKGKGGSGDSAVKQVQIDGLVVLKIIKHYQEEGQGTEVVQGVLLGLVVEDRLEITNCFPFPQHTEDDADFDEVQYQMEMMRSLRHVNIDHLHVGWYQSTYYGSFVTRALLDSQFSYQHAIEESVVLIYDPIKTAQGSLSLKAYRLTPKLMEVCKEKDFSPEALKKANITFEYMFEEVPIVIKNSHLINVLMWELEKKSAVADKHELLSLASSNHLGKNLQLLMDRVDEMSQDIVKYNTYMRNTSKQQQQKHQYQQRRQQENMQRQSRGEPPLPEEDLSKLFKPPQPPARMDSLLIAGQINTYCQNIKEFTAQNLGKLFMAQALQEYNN
Sequence of UniProt Q96FW1 (Q96FW1 whole entry): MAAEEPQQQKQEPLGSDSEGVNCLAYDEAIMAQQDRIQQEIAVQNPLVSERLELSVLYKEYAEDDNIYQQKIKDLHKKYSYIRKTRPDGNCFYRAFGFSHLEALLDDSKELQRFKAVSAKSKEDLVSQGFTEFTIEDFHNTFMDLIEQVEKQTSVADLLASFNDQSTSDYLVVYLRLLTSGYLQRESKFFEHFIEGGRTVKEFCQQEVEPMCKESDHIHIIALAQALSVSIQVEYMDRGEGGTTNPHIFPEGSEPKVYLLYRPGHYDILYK
Sequence of UniProt Q14694 (Q14694 whole entry): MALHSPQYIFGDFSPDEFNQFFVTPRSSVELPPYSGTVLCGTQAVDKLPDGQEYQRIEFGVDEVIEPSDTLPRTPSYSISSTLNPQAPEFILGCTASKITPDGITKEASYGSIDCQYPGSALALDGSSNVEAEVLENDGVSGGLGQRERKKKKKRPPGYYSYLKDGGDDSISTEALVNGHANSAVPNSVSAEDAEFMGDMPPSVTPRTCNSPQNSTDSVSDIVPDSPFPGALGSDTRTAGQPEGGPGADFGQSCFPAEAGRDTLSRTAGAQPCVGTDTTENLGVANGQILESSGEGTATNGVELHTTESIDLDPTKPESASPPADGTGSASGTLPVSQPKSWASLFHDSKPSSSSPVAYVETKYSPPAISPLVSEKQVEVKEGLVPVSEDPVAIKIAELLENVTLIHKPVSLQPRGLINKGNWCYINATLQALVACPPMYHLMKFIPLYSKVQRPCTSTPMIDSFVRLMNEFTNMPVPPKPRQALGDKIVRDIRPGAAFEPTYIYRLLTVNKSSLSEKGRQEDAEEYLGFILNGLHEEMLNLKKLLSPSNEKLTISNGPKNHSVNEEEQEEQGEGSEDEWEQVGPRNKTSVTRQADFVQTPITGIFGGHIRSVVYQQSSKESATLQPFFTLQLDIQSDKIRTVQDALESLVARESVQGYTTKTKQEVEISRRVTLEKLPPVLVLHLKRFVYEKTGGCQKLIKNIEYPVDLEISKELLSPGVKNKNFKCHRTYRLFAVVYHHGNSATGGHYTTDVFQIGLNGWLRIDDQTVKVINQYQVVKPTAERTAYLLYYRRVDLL
Sequence of UniProt Q53GS9 (Q53GS9 whole entry): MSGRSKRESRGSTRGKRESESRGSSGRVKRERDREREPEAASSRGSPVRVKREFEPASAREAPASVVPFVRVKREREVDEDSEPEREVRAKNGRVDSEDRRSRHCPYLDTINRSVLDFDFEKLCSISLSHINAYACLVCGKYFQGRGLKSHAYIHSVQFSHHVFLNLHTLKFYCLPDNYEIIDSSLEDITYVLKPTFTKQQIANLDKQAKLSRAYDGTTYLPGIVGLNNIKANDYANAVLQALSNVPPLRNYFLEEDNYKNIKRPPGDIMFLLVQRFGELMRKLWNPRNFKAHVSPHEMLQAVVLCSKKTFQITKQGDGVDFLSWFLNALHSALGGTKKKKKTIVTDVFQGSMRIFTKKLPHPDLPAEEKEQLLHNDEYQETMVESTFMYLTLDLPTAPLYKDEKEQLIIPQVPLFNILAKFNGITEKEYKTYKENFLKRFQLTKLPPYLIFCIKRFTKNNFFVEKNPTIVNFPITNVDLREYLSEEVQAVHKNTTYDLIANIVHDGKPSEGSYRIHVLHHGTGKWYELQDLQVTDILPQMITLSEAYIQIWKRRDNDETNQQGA
Sequence of UniProt O94966 (O94966 whole entry): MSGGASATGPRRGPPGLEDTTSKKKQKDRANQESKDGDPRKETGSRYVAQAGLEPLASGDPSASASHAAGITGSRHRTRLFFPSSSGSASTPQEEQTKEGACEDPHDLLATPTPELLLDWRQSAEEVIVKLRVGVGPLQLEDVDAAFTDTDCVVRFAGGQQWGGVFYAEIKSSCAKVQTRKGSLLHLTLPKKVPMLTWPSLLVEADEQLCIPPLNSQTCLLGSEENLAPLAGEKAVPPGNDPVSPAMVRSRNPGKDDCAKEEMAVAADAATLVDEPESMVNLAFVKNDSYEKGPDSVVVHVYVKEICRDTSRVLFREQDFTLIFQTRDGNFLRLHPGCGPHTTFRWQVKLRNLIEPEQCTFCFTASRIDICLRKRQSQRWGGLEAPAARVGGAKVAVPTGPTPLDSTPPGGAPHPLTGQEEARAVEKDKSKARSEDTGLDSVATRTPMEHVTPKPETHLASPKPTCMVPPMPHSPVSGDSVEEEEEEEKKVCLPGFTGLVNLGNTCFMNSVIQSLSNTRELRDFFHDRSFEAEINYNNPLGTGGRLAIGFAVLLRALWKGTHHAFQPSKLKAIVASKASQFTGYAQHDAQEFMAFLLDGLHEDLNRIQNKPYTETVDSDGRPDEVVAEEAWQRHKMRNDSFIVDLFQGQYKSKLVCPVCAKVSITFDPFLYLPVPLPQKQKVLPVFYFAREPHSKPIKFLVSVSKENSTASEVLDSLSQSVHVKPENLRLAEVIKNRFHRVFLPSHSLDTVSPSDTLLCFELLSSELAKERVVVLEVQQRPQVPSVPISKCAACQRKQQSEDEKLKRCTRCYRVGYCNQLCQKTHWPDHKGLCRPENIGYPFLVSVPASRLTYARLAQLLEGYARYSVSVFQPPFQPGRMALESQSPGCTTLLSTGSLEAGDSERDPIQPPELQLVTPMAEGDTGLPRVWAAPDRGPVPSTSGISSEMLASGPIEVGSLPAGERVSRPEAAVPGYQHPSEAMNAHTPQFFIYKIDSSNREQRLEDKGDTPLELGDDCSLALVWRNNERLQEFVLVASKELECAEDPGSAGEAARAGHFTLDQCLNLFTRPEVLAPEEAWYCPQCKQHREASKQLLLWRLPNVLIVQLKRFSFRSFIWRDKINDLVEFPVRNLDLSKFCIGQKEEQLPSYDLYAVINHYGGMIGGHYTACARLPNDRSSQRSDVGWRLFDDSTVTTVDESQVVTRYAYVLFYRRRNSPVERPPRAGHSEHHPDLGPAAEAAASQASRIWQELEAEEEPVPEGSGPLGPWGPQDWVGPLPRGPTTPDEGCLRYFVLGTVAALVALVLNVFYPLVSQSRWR
Sequence of UniProt Q8N6M0 (Q8N6M0 whole entry): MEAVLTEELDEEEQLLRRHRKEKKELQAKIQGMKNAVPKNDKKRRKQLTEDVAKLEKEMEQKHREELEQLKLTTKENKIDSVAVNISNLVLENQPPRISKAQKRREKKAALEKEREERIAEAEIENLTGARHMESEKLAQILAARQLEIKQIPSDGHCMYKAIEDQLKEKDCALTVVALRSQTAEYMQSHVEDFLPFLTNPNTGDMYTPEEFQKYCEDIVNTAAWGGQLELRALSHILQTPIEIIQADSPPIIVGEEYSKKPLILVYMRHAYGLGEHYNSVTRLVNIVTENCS
Sequence of UniProt Q5VVQ6 (Q5VVQ6 whole entry): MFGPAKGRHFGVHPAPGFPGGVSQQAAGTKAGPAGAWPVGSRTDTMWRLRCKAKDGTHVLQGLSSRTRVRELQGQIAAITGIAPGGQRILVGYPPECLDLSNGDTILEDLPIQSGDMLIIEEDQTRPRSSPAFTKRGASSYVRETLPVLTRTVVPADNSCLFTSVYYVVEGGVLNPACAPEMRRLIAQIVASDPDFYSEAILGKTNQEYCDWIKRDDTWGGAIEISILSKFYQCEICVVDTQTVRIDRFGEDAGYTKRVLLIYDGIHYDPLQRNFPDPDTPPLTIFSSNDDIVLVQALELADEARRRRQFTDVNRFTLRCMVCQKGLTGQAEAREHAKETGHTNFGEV

| Target | log2 ratio of Biotin-Ahx-Ub-VS probe labelling |
| --- | --- |
| EIF3H (UniProt O15372) | 0.0416 |
| USP36 (UniProt Q9P275) | -0.193 |
| USP12 (UniProt O75317) | -0.0667 |
| UniProt Q9UGI0 | -0.025 |
| OTUB1 (UniProt Q96FW1) | -0.024 |
| YOD1 (UniProt Q5VVQ6) | -0.225 |
| USP7 (UniProt Q93009) | -0.141 |
| OTUD6B (UniProt Q8N6M0) | -0.197 |
| USP19 (UniProt O94966) | -0.285 |
| EIF3F (UniProt O00303) | -0.172 |
| MINDY4 (UniProt Q4G0A6) | 0.173 |
| USP39 (UniProt Q53GS9) | -0.0848 |
| COPS5 (UniProt Q92905) | -0.111 |
| USP4 (UniProt Q13107) | -0.106 |
| OTUD7B (UniProt Q6GQQ9) | -0.339 |
| UniProt Q9P2H5 | -0.115 |
| PSMD7 (UniProt P51665) | 0.408 |
| VCPIP1 (UniProt Q96JH7) | -0.405 |
| OTUD4 (UniProt Q01804) | -0.19 |
| USP10 (UniProt Q14694) | -0.155 |

Same assay, conditions: compound concentration: 200uM; treatment time: 3 h

| Target | log2 ratio of Biotin-Ahx-Ub-VS probe labelling |
| --- | --- |
| EIF3H (UniProt O15372) | 0.0793 |
| USP36 (UniProt Q9P275) | 0.0225 |
| USP12 (UniProt O75317) | -0.647 |
| UniProt Q9UGI0 | -0.16 |
| OTUB1 (UniProt Q96FW1) | -0.102 |
| YOD1 (UniProt Q5VVQ6) | 0.00802 |
| USP7 (UniProt Q93009) | -0.201 |
| OTUD6B (UniProt Q8N6M0) | -0.265 |
| USP19 (UniProt O94966) | -0.557 |
| EIF3F (UniProt O00303) | 0.14 |
| MINDY4 (UniProt Q4G0A6) | -0.0819 |
| USP39 (UniProt Q53GS9) | 0.0939 |
| COPS5 (UniProt Q92905) | -0.11 |
| USP4 (UniProt Q13107) | 0.254 |
| OTUD7B (UniProt Q6GQQ9) | -0.552 |
| UniProt Q9P2H5 | 0.00502 |
| PSMD7 (UniProt P51665) | 0.631 |
| VCPIP1 (UniProt Q96JH7) | -0.311 |
| OTUD4 (UniProt Q01804) | -0.226 |
| USP10 (UniProt Q14694) | -0.0316 |

Reference: the supplement of paper PMC11732987, “Enantioselective OTUD7B fragment discovery through chemoproteomics screening and high-throughput optimisation” (Communications Chemistry, 2025)
